Each structure is given as a SMILES string. Results filed as inconclusive are left out. A number with no mark means an inactive call. Active and inactive are the calls of the source. The call rests on the fitted dose curve; in most records, active means well fitted curve in the direction sought with a large enough effect; inconclusive means small, poorly fitted or top-dose-only effect, or another doubt; inactive means no such curve, though single readings can be large; an effect the other way counts as inactive or inconclusive.

The test system of one experiment is Hek293T. The experiment can be described thus: Primary qHTS to identify gynecologic anti-cancer compounds using libraries of approved drugs and bioactive compounds (AID 1345084). Further: nearly all actives have a fitted effect of over 55% in size. The following applies: Gynecologic cancer cell panel viability, ATPlite luminescence, 48 h, control line for the selectivity index; series mostly up to 57.5 µM. In outline:
(§1)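 ATP-based viability (ATPlite), 1,000 cells/well, 16 h pre-incubation, 48 h compound at 37 C, 5% CO2, 15 min RT before read.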

The subject of a further experiment is JEG-3. The description is as above. The settings on record: Gynecologic cancer cell panel viability, ATPlite luminescence, 48 h; series mostly up to 57.5 µM. The method, boiled down:
as §1

For another experiment, the system named is OV90. Described as above. The following applies: Gynecologic cancer cell panel viability, ATPlite luminescence, 48 h; series mostly up to 57.5 µM. The method, boiled down: as §1
In general terms: In ATP-based viability assays light output follows the ATP content of the culture.

Another experiment has as its system PA-1. Described as above. The settings on record: Gynecologic cancer cell panel viability, ATPlite luminescence, 48 h; series mostly up to 57.5 µM. In outline: as §1
In a further experiment the test system is Tov112D. The description is as above. The following applies: Gynecologic cancer cell panel viability, ATPlite luminescence, 48 h; series mostly up to 57.5 µM. In outline:
as §1

The test system of the next experiment is Es-2. Described as above. The following applies: Gynecologic cancer cell panel viability, ATPlite luminescence, 48 h; series mostly up to 57.5 µM. The method, boiled down: as §1
The next experiment deals with HeLa. The experiment is described as above. The following applies: Gynecologic cancer cell panel viability, ATPlite luminescence, 48 h; series mostly up to 57.5 µM. The method, boiled down:
as §1

Another experiment has as its system Tov-21-G. Described as above. The settings on record: Gynecologic cancer cell panel viability, ATPlite luminescence, 48 h; series mostly up to 57.5 µM. In outline: as §1
The test system of the next experiment is SKOV3. The description is as above. The settings on record: Gynecologic cancer cell panel viability, ATPlite luminescence, 48 h; series mostly up to 57.5 µM. The method, boiled down: as §1
The nature of experiment [1]: qHTS assay to identify inhibitors of the type 1 interferon - major histocompatibility complex class I in skeletal muscle: Counter screen cell viability and HiBit confirmation (AID 1347412). On all read-outs here: nearly all actives have a fitted effect of over 60% in size. The following applies: iHSKM muscle cells + IFN-b, HiBiT or CellTiter-Glo, 24 h; for activity change, negative = inhibition: at 45.9 µM (top of the series). In outline: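 After 24 h with human IFN-beta (4 ng/ml) and compound titrations (top 46 uM final, 1:3, 12 points), HLA-B HiBit myoblasts were lysed for either Nano-Glo HiBiT luminescence or CellTiter Glo viability on paired plates.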
On the % scale 0 is the no-effect control and ±100 the full control effect; potency means the concentration at half of the fitted maximal effect.

Take `CCNC(=O)Nc1ccc(-c2nc3c(c(N4CCOC[C@@H]4C)n2)CCN(c2ncccn2)C3)cc1`: the Potency in the experiment on Hek293T is 1000 nM (active); in the experiment with OV90, 1260 nM (active); with PA-1 it was 1120 nM (active). For the same molecule, the Potency entry with JEG-3 is “inactive”.

On to `C[C@@H](Oc1cc(-n2cnc3ccc(OC4CCN(C)CC4)cc32)sc1C(N)=O)c1ccccc1C(F)(F)F`, for which, in the experiment with PA-1, the Potency is 316 nM (active).

`C/C=C/c1ccc(O[C@@H]2O[C@H](CO)[C@@H](O)[C@H](O)[C@H]2O)c(OC)c1`: the Potency result with OV90 and in the experiment with Tov112D was “inactive” throughout.

As to `COc1cc(OC)c(/C=C/S(=O)(=O)Cc2ccc(OC)c(NCC(=O)O)c2)c(OC)c1`, the Potency was 316 nM (active) with Es-2; 251 nM (active) in the experiment with HeLa; 447 nM (active) with JEG-3; 224 nM (active) with PA-1; 316 nM (active) in the experiment on Tov112D.

For the molecule `Cn1cc(S(=O)(=O)c2ccc(Cl)cc2)c2cccc(N3CCNCC3)c21`, in the experiment on HeLa, the Potency entry was “inactive”. In addition, the Potency is 20000 nM (active) in the experiment with Tov-21-G and 28200 nM (active) in the experiment on Tov112D.

For `Cc1c(C(=O)N2CCOc3ccc(-c4ccc(N)nc4)cc3C2)ccc(S(C)(=O)=O)c1F`, the Potency result with JEG-3 is “inactive”.

Turning to `CCOc1cc2ncc(C#N)c(Nc3ccc(F)c(Cl)c3)c2cc1NC(=O)/C=C/CN(C)C`, the Potency in the experiment on Hek293T is 25100 nM (active); with SKOV3 it was 398 nM (active); with Tov-21-G, 1000 nM (active); in experiment [1] (HiBiT) it was 1980 nM (active); in experiment [1] (Viability), 17600 nM (active). Further, in the experiment with OV90, the Potency entry was “inactive”.

Regarding `N#Cc1cnc2cnc(NCc3cccnc3)cc2c1Nc1ccc(F)c(Cl)c1`, the Potency entry in the experiment on HeLa and with JEG-3 was “inactive” in each case.

With `CC(C)(C#N)c1ccc(N2C(=O)OCc3cnc4ccc(-c5cnc6ccccc6c5)cc4c32)cc1`, the Potency in the experiment with Hek293T was 12600 nM (active); with PA-1, 12600 nM (active); with SKOV3, 2820 nM (active); in the experiment on Tov-21-G it was 10000 nM (active). Besides, in the experiment with JEG-3, the Potency result is “inactive”.

For `C=CC(=O)Nc1cccc(CN2C(=O)N(c3c(Cl)c(OC)cc(OC)c3Cl)Cc3cnc(NCCCCN(CC)CC)nc32)c1`, the Potency result in the experiment with Es-2, with Hek293T, with JEG-3 and in the experiment on OV90 was “inactive” in each case.

Take `COc1cc(C2c3cc4c(c(O)c3CC(CO)C2C(=O)O)OCO4)cc(OC)c1O` (configuration not stated): the Potency with Es-2 was 3550 nM (active); with Hek293T, 3980 nM (active); in the experiment on PA-1 it was 2000 nM (active); with SKOV3, 11200 nM (active); with Tov112D it was 4470 nM (active).

With `CCN1CCN(Cc2ccc(NC(=O)Nc3ccc(Oc4cc(NC)ncn4)cc3)cc2C(F)(F)F)CC1`, in experiment [1] (HiBiT), the Potency is 5570 nM (active). Also, in [1] (Viability), the activity change, negative = inhibition is -17.1%.

As to `O=C(Nc1ccc(S(=O)(=O)C(F)(F)F)cc1)C1=CCN(c2ncccc2C(F)(F)F)CC1`, the Potency entry in the experiment on JEG-3 and with Tov-21-G was “inactive” throughout.

Turning to `CCN(CC)c1ccc2c(O)c(C=Nc3ccc(CC(=O)O)c(-c4c5c(nc6ccccc46)CCC(C(=O)NN)C5)c3)c(=O)oc2c1` (configuration not stated), the Potency entry with Tov112D is “inactive”.

For the molecule `CCc1cnn2c(NCc3ccc[n+]([O-])c3)cc(N3CCCCC3CCO)nc12` (configuration not stated), the Potency entry in the experiment on JEG-3 and in the experiment on OV90 was “inactive” throughout.

For the molecule `COC(=O)C1(C)c2[nH]c3ccccc3c2CCN1C(=O)CCl` (configuration not stated), the Potency result with OV90 is “inactive”. Moreover, the Potency with Tov-21-G was 22400 nM (active).

As for `Cn1c(=O)n(-c2ccc(C(C)(C)C#N)cc2)c2c3cc(C#Cc4cccnc4)ccc3ncc21`, the Potency with Hek293T was 89.1 nM (active); in the experiment with OV90, 224 nM (active); in the experiment on PA-1 it was 282 nM (active); in the experiment on Tov-21-G it was 158 nM (active).

Regarding `C=CC(=O)Nc1cccc(Nc2nc(Nc3ccc(N4CCN(C(C)=O)CC4)cc3OC)ncc2C(F)(F)F)c1`, the Potency result with Es-2 was “inactive”. Moreover, the Potency in the experiment with OV90 is 15800 nM (active).

As for `CC(=O)O[C@H]1CC(C)(C)CC2[C@@]13[C@H](O)C[C@]1(C)[C@@]2(CCC2[C@@]4(C)CC[C@H](O[C@@H]5OC[C@H](O[C@@H]6O[C@H](CO)[C@@H](O)[C@H](O)[C@H]6O[C@@H]6OC[C@@H](O)[C@H](O)[C@H]6O)[C@H](O)[C@H]5O[C@@H]5O[C@H](CO)[C@@H](O)[C@H](O)[C@H]5O)C(C)(C)C4CC[C@]21C)O[C@@H]3O` (some centres not stated), the activity change, negative = cytotoxicity in the experiment with HeLa was -7.2% [at 11.6 µM]. Moreover, the Potency in the experiment on JEG-3 is 2820 nM (active); in the experiment on OV90 it was 3160 nM (active).

As to `COc1cc(-c2ncn(/C=C\C(=O)OC(C)C)n2)cc(C(F)(F)F)c1`, the Potency in the experiment with Es-2 was 891 nM (active); in the experiment with HeLa, 15800 nM (active); in the experiment with PA-1 it was 562 nM (active).

Take `CCCCC1CCN(CCCC(=O)c2ccccc2C)CC1`: the Potency result in the experiment on Es-2, with HeLa, in the experiment on SKOV3 and in the experiment with Tov-21-G was “inactive” in each case.

Take `CC(=O)NC1=NN(C(C)=O)C(C)(c2ccccc2)S1` (configuration not stated): the values for the Potency in the experiment with HeLa, in the experiment with PA-1 and in the experiment with Tov112D were 14100 nM (active), 3980 nM (active) and 3160 nM (active), respectively. Also, the Potency entry with OV90 is “inactive”.

For `CCOC(=O)Nc1cc(-c2ccc(C)c(NS(C)(=O)=O)c2)nn2c(C)nnc12`, the Potency in the experiment on Es-2 was 12600 nM (active); with OV90, 12600 nM (active); with PA-1, 31600 nM (active); in the experiment on SKOV3, 7080 nM (active).

`Cc1ccc(C(=O)N(CCCN)C(c2oc3cc(Cl)ccc3c(=O)c2Cc2ccccc2)C(C)C)cc1` (configuration not stated): the Potency entry in the experiment on OV90 was “inactive”.

In the case of `C=C1C(=O)OC2C1CCC(=C)C1CC(OC(C)=O)C(=C)C12` (configuration not stated), the Potency entry with HeLa, in the experiment on SKOV3 and with Tov112D was “inactive” each time.

On to `O=C(CSc1nc2c(c(=O)n1-c1ccccc1)SCC2)Nc1ccc(-c2ccccc2)cn1`, for which the Potency was 224 nM (active) with Es-2; 158 nM (active) with HeLa; 1260 nM (active) in the experiment on OV90; 316 nM (active) with Tov-21-G; 158 nM (active) in the experiment with Tov112D.

In the case of `COc1cc2c(cc1OC)[C@@H]1[C@H](O)[C@@H](OC)C=C3CCN(C2)[C@H]31`, the Potency result in the experiment on HeLa, with JEG-3 and with SKOV3 was “inactive” in each case.

Turning to `COc1cc2ncnc(Nc3cccc(Cl)c3F)c2cc1OC(=O)N1CCN(C)C[C@H]1C`, the Potency in the experiment on Tov112D was 22400 nM (active).

Regarding `NC(=O)Nc1cc(-c2cccc(F)c2)sc1C(=O)NC1CCCNC1` (configuration not stated), the figures for the Potency in the experiment on Hek293T and in the experiment with OV90 were 447 nM (active) and 5620 nM (active), respectively.

Turning to `CC(O)/C=C/C1(O)C2(C)COC1(C)CC(O)C2` (configuration not stated), the Potency entry in the experiment on Es-2 and with PA-1 was “inactive” in each case.

As to `C[C@H]1[C@H](O)O[C@@H]2O[C@@]3(C)CC[C@H]4[C@H](C)CC[C@@H]1[C@@]24OO3`, the Potency in the experiment with HeLa was 12600 nM (active); in the experiment on Hek293T, 8910 nM (active); in the experiment with Tov-21-G, 28200 nM (active). Also, the Potency result in the experiment on OV90 was “inactive”.

In the case of `CCS(=O)(=O)N1CCN(c2ccc(Nc3ncc(C(N)=O)c(NC4CC4)n3)cc2)CC1`, the Potency entry in the experiment on JEG-3 and in the experiment with Tov112D was “inactive” throughout. The Potency with OV90 is 12600 nM (active); in [1] (HiBiT), 1980 nM (active). Also, in experiment [1] (Viability), the activity change, negative = inhibition was 5.56%.

Consider `COc1cccc(-c2cc(NCc3ccc4c(c3)OCO4)nc(N)n2)c1`, for which the Potency is 1410 nM (active) in the experiment on Es-2; 1000 nM (active) with HeLa; 1410 nM (active) in the experiment on JEG-3; 1000 nM (active) with PA-1; 1000 nM (active) with Tov-21-G; 447 nM (active) in the experiment with Tov112D.

For the molecule `Cc1cc(C)c(Nc2ccnc(Nc3ccc(C#N)cc3)n2)c(C)c1`, the Potency entry in the experiment with JEG-3 and in the experiment on PA-1 was “inactive” throughout. In the experiment on OV90, the Potency was 10000 nM (active).

As for `Oc1ccc(CNc2ccccc2F)c2cccnc12`, the Potency entry in the experiment with JEG-3 was “inactive”. In addition, the Potency with PA-1 was 17800 nM (active).

Consider `C[C@@H]1C[C@@H]2O[C@H]2/C=C\C=C\C(=O)Cc2c(Cl)c(O)cc(O)c2C(=O)O1`, for which the Potency result with HeLa, with JEG-3 and with Tov112D was “inactive” throughout. Also, in the experiment on PA-1, the Potency was 10000 nM (active).

Source of the values: PubChem BioAssay (NCATS).
